Reference: PubChem BioAssay (EPA / NIEHS)
“And” between values parts separate entries of the source, which are not always exact repeats. Equal values may be shown once. Records with an inconclusive call do not appear. A structure can be active in one record and inactive in another. The source made the active and inactive calls. How the source made its calls, unless noted: active means hit-call score of the fitted dose curve at least 0.9, where 1 is the maximum; inactive means score below 0.9.

Assays:
[1] = read-out: Plasminogen activator inhibitor-1 (PAI1), SERPINE1 (gene 5054); assay: BSK_CASM3C_PAI1: BioMAP Diversity Plus: CASM3C Assay for Plasminogen activator inhibitor-1 (PAI1) Biomarker Activity (AID 2284284); conditions: primary human coronary artery smooth muscle cells;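 further: PAI-1 protein level measured by ELISA 24 h after dosing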
[2] = read-out: Monocyte Chemoattractant Protein-1 (MCP1), CCL2 (gene 6347); assay: BSK_hDFCGF_MCP1: BioMAP Diversity Plus: hDFCGF Assay for Monocyte Chemoattractant Protein-1 (MCP1) Biomarker Activity (AID 2284285); conditions: primary human foreskin fibroblasts
Outline: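 Human foreskin fibroblasts (hDFCGF system) were exposed to compound and secreted MCP-1 was measured by ELISA after 24 hours. Activity was fitted relative to DMSO. Cytotoxicity was checked by SRB total-protein staining in parallel cultures.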

[3] = read-out: Vascular cell adhesion molecule 1 (VCAM1), VCAM1 (gene 7412); assay: BSK_IMphg_VCAM1: BioMAP Diversity Plus: IMphg Assay for Vascular cell adhesion molecule 1 (VCAM1) Biomarker Activity (AID 2284286); conditions: primary human endothelial cells with macrophages
Outline: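 Human venular endothelial cells co-cultured with macrophages; VCAM-1 quantified by ELISA 24 h after dosing, fitted in the positive direction against DMSO. Cytotoxicity was checked in parallel cultures by SRB total-protein staining (0.1% SRB after 10% TCA fixation, 560 nm).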

[4] = read-out: Intercellular Adhesion Molecule 1 (ICAM1), ICAM1 (gene 3383); assay: BSK_hDFCGF_ICAM1: BioMAP Diversity Plus: hDFCGF Assay for Intercellular Adhesion Molecule 1 (ICAM1) Biomarker Activity (AID 2284287); conditions: primary human foreskin fibroblasts
Outline: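 Primary human foreskin fibroblasts (hDFCGF system) dosed with chemical; ICAM-1 quantified by ELISA at 24 h relative to DMSO. Parallel SRB total-protein staining to assess overt cytotoxicity.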

CD40, CD40 (gene 958) = assay: BSK_IMphg_CD40: BioMAP Diversity Plus: IMphg Assay for CD40 Biomarker Activity (AID 2284288); conditions: primary human endothelial cells with macrophages
Outline: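 Venular endothelial cells co-cultured with macrophages (human primary), CD40 measured by ELISA 24 h after dosing. Positive-direction fit vs DMSO baseline; cytotoxicity tracked by SRB total-protein staining in parallel cultures.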

[5] = read-out: TIMP metallopeptidase inhibitor 2 (TIMP2), TIMP2 (gene 7077); assay: BSK_hDFCGF_TIMP2: BioMAP Diversity Plus: hDFCGF Assay for TIMP metallopeptidase inhibitor 2 (TIMP2) Biomarker Activity (AID 2284289); conditions: primary human foreskin fibroblasts
Outline: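 Primary human foreskin fibroblasts in the hDFCGF system, dosed for 24 h; TIMP-2 level measured by ELISA, fitted in the positive direction against DMSO; cytotoxicity checked in parallel by sulforhodamine B total protein staining.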

[6] = read-out: Interleukin-1 alpha (IL1a), IL1A (gene 3552); assay: BSK_IMphg_IL1a: BioMAP Diversity Plus: IMphg Assay for Interleukin-1 alpha (IL1a) Biomarker Activity (AID 2284290); conditions: primary human endothelial cells with macrophages
Outline: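 Human venular endothelial cells co-cultured with macrophages, IMphg system. IL-1α is measured by ELISA 24 h after dosing and fitted in the positive direction against DMSO. Cytotoxicity is assessed by SRB staining of parallel cultures.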

[7] = read-out: E-selectin (Homo sapiens) (UniProt P16581); assay: BSK_IMphg_ESelectin: BioMAP Diversity Plus: IMphg Assay for Eselectin Biomarker Activity (AID 2284291); conditions: primary human endothelial cells with macrophages
Outline: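 Human venular endothelial cell–macrophage co-culture, E-selectin measured by ELISA 24 h after chemical dosing. Signal fitted in the positive direction against DMSO as negative control and baseline.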

[8] = BSK_IMphg_SRB: Viability Assessment in the BioMAP Diversity Plus: IMphg Assay (AID 2284292); conditions: primary human endothelial cells with macrophages;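 further: measured one day after compound addition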
Outline: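 Human venular endothelial cells with macrophages, 24 h after chemical dosing; total protein by 0.1% SRB staining after 10% TCA fixation, read at 560 nm. Positive-direction fitting versus DMSO baseline.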

[9] = read-out: Macrophage colony-stimulating factor (MCSF), CSF1 (gene 1435); assay: BSK_IMphg_MCSF: BioMAP Diversity Plus: IMphg Assay for Macrophage colony-stimulating factor (MCSF) Biomarker Activity (AID 2284293); conditions: primary human endothelial cells with macrophages
Outline: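 Co-culture of human venular endothelial cells and macrophages, 24 hours of chemical exposure. M-CSF quantified by ELISA, with parallel SRB total-protein staining for cytotoxicity; activity fitted relative to DMSO.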

[10] = read-out: Interleukin-10 (IL10), IL10 (gene 3586); assay: BSK_IMphg_IL10: BioMAP Diversity Plus: IMphg Assay for Interleukin-10 (IL10) Biomarker Activity (AID 2284294); conditions: primary human endothelial cells with macrophages
Outline: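 Human venular endothelial cells cocultured with macrophages, dosed 24 h; IL-10 measured by ELISA, activity relative to DMSO. Cytotoxicity assessed in parallel cultures by sulforhodamine B total-protein staining.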

[11] = BSK_IMphg_SRB.Mphg: Macrophage Viability Assessment in the BioMAP Diversity Plus: IMphg Assay (AID 2284295); conditions: primary human endothelial cells with macrophages
Outline: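 Venular endothelial cells co-cultured with macrophages, read 24 h after dosing. Total protein measured by 0.1% SRB staining after 10% TCA fixation, absorbance at 560 nm. Fitted in positive direction against DMSO baseline.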

[12] = read-out: Thrombomodulin, THBD (gene 7056); assay: BSK_LPS_Thrombomodulin: BioMAP Diversity Plus: LPS Assay for Thrombomodulin Biomarker Activity (AID 2284296); conditions: primary human HUVEC with PBMC
Outline: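 Human umbilical vein endothelial cells co-cultured with PBMC and stimulated with LPS; cell-surface thrombomodulin measured by ELISA 24 hours after compound. Gain or loss versus DMSO; cytotoxicity checked by SRB staining in parallel cultures.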

CD69, CD69 (gene 969) = assay: BSK_LPS_CD69: BioMAP Diversity Plus: LPS Assay for CD69 Biomarker Activity (AID 2284303); conditions: primary human HUVEC with PBMC
Outline: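 Human umbilical vein endothelial cells co-cultured with PBMC under LPS stimulation, chemical exposure 24 h; cell-surface CD69 measured by ELISA and fitted in the positive direction versus DMSO.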

TTR (gene 7276) = assay: CCTE_GLTED_hTTR_0.5uM: CCTE's human Transthyretin (hTTR) Inhibition Assay, with 0.5uM TTR, Great Lakes Toxicology and Ecology Division (GLTED) Lab (AID 2284320)
Outline: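 Cell-free displacement assay in which human TTR at 0.5 uM was incubated with test chemical for 2 h. Displacement of the ANSA probe was read by fluorescence at 380 nm excitation/475 nm emission. Loss of signal was fitted in the positive direction versus DMSO.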

[13] = CCTE_Mundy_HCI_iCellGluta_NOG_NeuronCount: CCTE's Neurite Outgrowth Assay in iCellGluta cells for Neuron Count, Mundy Lab (AID 2284340; active means hit-call score of the fitted dose curve at least 0.9, where 1 is the maximum;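 further: cells fixed about 48 h after compound addition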)
Outline: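 Neuron count read by automated high-content imaging of Hoechst 33342 and betaIII-tubulin/Alexa Fluor-488 labelling in human iPSC glutamatergic neurons. Activity fitted relative to DMSO.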

IYD (gene 389434) = assay: CCTE_GLTED_hIYD: CCTE's human Iodotyrosine Deiodinase (xIYD) Inhibition Assay, Great Lakes Toxicology and Ecology Division (GLTED) Lab (AID 2284317; active means hit-call score of the fitted dose curve at least 0.9, where 1 is the maximum;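 further: cell-free human IYD enzyme made in baculovirus insect cells; iodide freed from monoiodotyrosine measured by cerium arsenite color change at 420 nm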)
Outline: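 Human IYD expressed in a baculovirus-insect cell system was incubated 3 h with monoiodotyrosine and test chemical. Released iodide, separated on Dowex columns, was quantified by the Sandell-Kolthoff reaction at 420 nm; plates were normalized to MNT and DMSO/NaOH controls.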

Measured: AC50

Chain of E-selectin (Homo sapiens) (P16581 whole entry, looked up): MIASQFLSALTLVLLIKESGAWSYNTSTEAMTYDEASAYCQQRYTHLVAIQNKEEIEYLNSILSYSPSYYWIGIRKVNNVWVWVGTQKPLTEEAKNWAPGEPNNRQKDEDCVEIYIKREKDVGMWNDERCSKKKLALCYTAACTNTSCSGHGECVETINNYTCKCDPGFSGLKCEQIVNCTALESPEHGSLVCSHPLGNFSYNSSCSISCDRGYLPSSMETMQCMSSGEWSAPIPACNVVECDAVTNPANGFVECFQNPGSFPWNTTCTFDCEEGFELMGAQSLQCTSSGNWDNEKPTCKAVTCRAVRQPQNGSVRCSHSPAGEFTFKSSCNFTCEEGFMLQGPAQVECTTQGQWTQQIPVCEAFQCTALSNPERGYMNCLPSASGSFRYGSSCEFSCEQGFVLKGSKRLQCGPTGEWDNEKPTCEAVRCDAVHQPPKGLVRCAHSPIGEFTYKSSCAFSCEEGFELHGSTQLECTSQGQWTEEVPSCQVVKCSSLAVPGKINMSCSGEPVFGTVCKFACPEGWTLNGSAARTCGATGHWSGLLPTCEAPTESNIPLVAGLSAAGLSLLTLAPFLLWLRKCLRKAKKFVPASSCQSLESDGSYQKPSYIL

NCC(F)(F)C(F)(F)C(F)(F)C(F)(F)C(F)(F)C(F)(F)C(F)(F)C(F)(F)F
inactive: [1] | [2] | [3] | [4] | CD40, CD40 (gene 958) | [5] | [6] | [7] | [8] | [9] | [10] | [11] | [12] | CD69, CD69 (gene 969)

C=CC(=O)OCC(F)(F)C(F)(F)C(F)(F)COC(=O)C=C
active: [1] 46 µM and 48.8 µM | [2] 2.84 µM and 2.59 µM | [3] 35 µM and 40 µM | [4] 2.6 µM and 2.45 µM | CD40, CD40 (gene 958) 22.6 µM and 23.9 µM | [6] 45 µM | [7] 40 µM and 33.5 µM | [8] 43.8 µM | [10] 38.3 µM and 41.1 µM | [11] 39.4 µM | [12] 8.08 µM and 7.99 µM | CD69, CD69 (gene 969) 15.9 µM and 10.5 µM | TTR (gene 7276) 0.424 µM
inactive: [5] | [6] | [8] | [9] | [11] | [13]

OCC(F)(F)C(F)(F)C(F)(F)C(F)(F)C(F)(F)C(F)(F)C(F)(F)C(F)(F)CO
active: [2] 51 µM and 42.3 µM | [3] 51.5 µM and 54.6 µM | [4] 54.5 µM and 46.2 µM | CD40, CD40 (gene 958) 46.5 µM and 41.2 µM | [6] 47.6 µM and 50.3 µM | [7] 51.5 µM and 36.1 µM | [8] 52.9 µM and 54 µM | [9] 39.7 µM | [10] 21.5 µM and 42.7 µM | [11] 46 µM and 39.8 µM | TTR (gene 7276) 2.78 µM
inactive: [1] | [5] | [9] | [12] | CD69, CD69 (gene 969)

OC(O)C(F)(F)C(F)(F)F
inactive: [1] | [2] | [3] | [4] | CD40, CD40 (gene 958) | [5] | [6] | [7] | [8] | [9] | [10] | [11] | [12] | CD69, CD69 (gene 969)

FC(F)(F)C(F)(F)C(F)(F)C(F)(F)C(F)(F)C(F)(F)CC[Si](Cl)(Cl)Cl
inactive: [1] | [2] | [3] | [4] | CD40, CD40 (gene 958) | [5] | [6] | [7] | [8] | [9] | [10] | [11] | [12] | CD69, CD69 (gene 969)
active: [2] 39.3 nM | [5] 0.519 µM | [11] 0.0514 µM

O=C(Cl)C(F)(F)C(F)(F)C(F)(F)C(F)(F)C(F)(F)C(F)(F)F
inactive: [1] | [2] | [3] | [4] | CD40, CD40 (gene 958) | [5] | [6] | [7] | [8] | [9] | [10] | [11] | [12] | CD69, CD69 (gene 969)
active: [10] 7.98 µM and 7.26 µM | TTR (gene 7276) 0.685 µM

O=C(O)CCC(F)(F)C(F)(F)C(F)(F)C(F)(F)C(F)(F)C(F)(F)C(F)(F)F
inactive: [1] | [2] | [3] | [4] | CD40, CD40 (gene 958) | [5] | [6] | [8] | [9] | [11] | [12] | CD69, CD69 (gene 969) | [13]
active: [7] 2.27 µM and 1.87 µM | [10] 3.33 µM | [11] 4.29 µM | IYD (gene 389434) 160 µM | TTR (gene 7276) 3.34 µM

O=S(=O)(Cl)C(F)(F)C(F)(F)C(F)(F)C(F)(F)C(F)(F)C(F)(F)C(F)(F)C(F)(F)F
active: [10] 54.1 µM | IYD (gene 389434) 100 µM | TTR (gene 7276) 0.234 µM
inactive: [1] | [2] | [3] | [4] | CD40, CD40 (gene 958) | [5] | [6] | [7] | [8] | [9] | [10] | [11] | [12] | CD69, CD69 (gene 969)

O=C(O)CCC(F)(F)C(F)(F)C(F)(F)F
active: CD40, CD40 (gene 958) 220 nM | TTR (gene 7276) 17.6 µM
inactive: [1] | [2] | [3] | [4] | CD40, CD40 (gene 958) | [5] | [6] | [7] | [8] | [9] | [10] | [11] | [12] | CD69, CD69 (gene 969) | [13]

COC(F)(C(F)F)C(F)(F)F (stereo unspecified)
inactive: [1] | [2] | [3] | [4] | CD40, CD40 (gene 958) | [5] | [6] | [7] | [8] | [9] | [10] | [11] | [12] | CD69, CD69 (gene 969)

CNS(=O)(=O)C(F)(F)C(F)(F)C(F)(F)C(F)(F)C(F)(F)C(F)(F)C(F)(F)C(F)(F)F
inactive: [1] | [2] | [3] | [4] | CD40, CD40 (gene 958) | [5] | [8] | [9] | [10] | [11] | [12] | CD69, CD69 (gene 969)
active: [3] 16.3 µM | [4] 36.8 µM | [5] 7.96 µM | [6] 6.58 µM and 9.9 µM | [7] 5.55 µM and 8.07 µM | [10] 17.9 µM | TTR (gene 7276) 1.34 µM
